Consider 36 compounds from PubChem BioAssay (NCATS).

For some assays here: Potency and affinity values are given separately. Active and inactive are the calls of the source.

For assay [1] the following is noted: Ebola virus entry assay, green fluorescence channel.
The conditions of assay [2]: Ebola virus entry assay, blue channel fluorescence.
The nature of assay [3]: qHTS profiling of the MIPE4 collection as inhibitors of Plasmodium falciparum (3D7) proliferation (AID 743344).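 Note: scaled between DMSO vehicle wells and 0.29 µM artemisinin as full inhibition.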 The note with it: P. falciparum 3D7 in erythrocytes, SYBR Green DNA fluorescence, 72 h; at 28.5 µM (top of the series) unless noted. In outline: (§1)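 Parasite DNA was quantified by SYBR Green I fluorescence (ex 485, em 535 nm) after overnight lysis in saponin/Triton buffer at room temperature. Cultures at 0.3% parasitemia and 2.5% hematocrit were first exposed to compound for 72 h at 37 C; signals were normalised to artemisinin (0.29 uM) and vehicle wells.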

A short description of assay [4]: qHTS profiling of the MIPE4 collection as inhibitors of Plasmodium falciparum (DD2) proliferation (AID 743345). The note with it: P. falciparum Dd2 in erythrocytes, SYBR Green DNA, 72 h; at 28.5 µM (top of the series) unless noted. Put shortly:
as §1

Assay [5] is described as follows: qHTS profiling of the MIPE4 collection as inhibitors of Plasmodium falciparum (DD2) proliferation (Rep 2) (AID 743346). The conditions noted are these: P. falciparum Dd2 in erythrocytes, SYBR Green DNA, 72 h; at 28.5 µM (top of the series) unless noted. Put shortly:
as §1

The nature of assay [6]: qHTS profiling of the MIPE4 collection as inhibitors of Plasmodium falciparum (HB3) proliferation (AID 743347).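 Note: plate controls were DMSO vehicle wells for no effect and artemisinin wells for full effect.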 The note with it: P. falciparum HB3 in erythrocytes, SYBR Green DNA, 72 h; at 28.5 µM (top of the series) unless noted. In outline: as §1
For assay [7] the following is noted: Ebola virus entry assay, blue channel fluorescence. The source holds these as a separate data set.
For assay [8] the following is noted: Ebola virus entry assay, green fluorescence channel. This is another data set of the same source.
For assay [9] the following is noted: Ebola virus entry assay, ratio channel readout.
Throughout, for efficacy: 0% is about no effect.

On to `NNC(=O)c1ccncc1`, for which, in assay [1], the efficacy is 13.1% (inactive). In [2], the compound was called inactive.
Take `CCCCCC[C@@H](CCC)C(=O)O`: the efficacy in assay [1] was 13.6% (inactive). For the same compound, in assay [2], the compound was classed as inactive.
On to `CCc1cc(S(=O)(=O)O)c2cc(C(C)C)cccc1-2`, for which the efficacy in assay [1] is 18.8% (inactive). Further, the compound was called inactive in [2].
`CN1C(=O)COc2c(C(=O)NC3CN4CCC3CC4)cc(Cl)cc21` (stereo unspecified) showed a parasite growth, % of DMSO control in [3] of 98.1%. The same compound showed a parasite growth remaining, % of DMSO control (lower = more inhibition) in [4] of 78.2%. Besides, the parasite growth, % of control (lower = inhibition) in assay [5] is 95.9%. This compound yielded a growth, % of control in assay [6] of 86.6%. In [1], the efficacy is -18% (inactive).
In the case of `O=C1CC(c2ccc(Cl)cc2)CC(=O)N1`, in assay [1], the efficacy was -27.6% (inactive). For the same compound, the call in assay [2] was inactive.
For `COC(=O)N/N=C/c1c[n+]([O-])c2ccccc2[n+]1[O-]`, in assay [1], the efficacy was 35% (inactive). In addition, the compound was called inactive in [2].
In the same order, the values of `CC(C(=O)O)c1ccc(/C=C2\CCCCC2=O)cc1` (stereo unspecified) are 13.8% (inactive) and “inactive”.
As for `CN1C(=O)CCS(=O)(=O)C1c1ccc(Cl)cc1` (stereo unspecified), in assay [3], the parasite growth, % of DMSO control worked out at 98.6%. This compound showed a parasite growth remaining, % of DMSO control (lower = more inhibition) in [4] of 91.5%. Besides, the parasite growth, % of control (lower = inhibition) in assay [5] amounted to 126%. For the same compound, in assay [6], the growth, % of control turned out to be 109%. For the same compound, the efficacy in assay [1] was 19.9% (inactive).
For `CC[N+](CC)(CC)CCOc1cccc(OCC[N+](CC)(CC)CC)c1OCC[N+](CC)(CC)CC`, the parasite growth, % of DMSO control in [3] amounted to 86%. The parasite growth, % of control (lower = inhibition) in assay [5] was 133%. The same compound displayed a growth, % of control in assay [6] of 111%. Besides, the efficacy in assay [1] is 15.9% (inactive). Moreover, the compound was classed as inactive in assay [2].
For the compound `CC[N+]1(CC)CCC(OC(=O)C(O)(c2ccccc2)c2ccccc2)C1` (stereo unspecified), the efficacy in [1] is -22.9% (inactive). Moreover, the result in assay [2] was inactive.
Compound `Cn1c(=O)c2[nH]cnc2n(C)c1=O` registered a parasite growth, % of DMSO control in [3] of 85.4%. For the same compound, the parasite growth, % of control (lower = inhibition) in [5] came to 114%. The same compound registered a growth, % of control in [6] of 96.9%. Besides, in [1], the efficacy was -18.7% (inactive).
As for `CN1Cc2cc(C(=O)N3CCC(C4CCNCC4)CC3)ccc2NC(CC(=O)O)C1=O` (stereo unspecified), the efficacy in [1] is 57.9% (inactive). In assay [2], the compound was called inactive.
`CCC(=O)c1c(O)cc(O)cc1O`: in assay [1], the efficacy is 21.1% (inactive). Also, the call in assay [2] was inactive.
On the same counts, the results for `COC(=O)C1=C(C)NC(C)=C(C(=O)OCC(C)=O)C1c1ccccc1[N+](=O)[O-]` (stereo unspecified) are -11.1% (inactive) and “inactive”.
As to `COc1cc([C@@H]2c3cc4c(cc3[C@@H](O[C@@H]3O[C@@H]5CO[C@@H](C)O[C@H]5[C@H](O)[C@H]3O)[C@H]3COC(=O)[C@H]23)OCO4)cc(OC)c1O`, the compound was called inactive in assay [7] and in assay [8].
In the case of `CCCCCCCCCC(=O)O[C@H]1CC[C@H]2[C@@H]3CCC4=CC(=O)CC[C@@H]4[C@H]3CC[C@]12C`, the efficacy in assay [1] is 27.8% (inactive). Besides, in assay [2], the outcome was inactive.
In the same order, the values of `Oc1ccc(Cl)c2cccnc12` are -23.9% (inactive) and “inactive”.
In the same order, the values of `NCCCNCCSP(=O)(O)O` are 18% (inactive) and “inactive”.
`CN=C(NC#N)NCCSCc1csc(N=C(N)N)n1`: the efficacy in assay [1] was -13.8% (inactive). Also, in assay [2], the compound was classed as inactive.
As to `Cc1c[nH]c2ccccc12`, the efficacy in assay [1] is -29.9% (inactive). Moreover, in [2], the compound was called inactive.
As for `O=C1c2ccccc2CCc2ccccc21`, in [1], the efficacy is 12.1% (inactive). The compound was classed as inactive in assay [2].
`CCCCCN(C)CCC(O)(P(=O)(O)O)P(=O)(O)O`: the outcome in [7] and in assay [8] was inactive.
In the case of `Cc1onc(-c2c(Cl)cccc2Cl)c1C(=O)Cl`, in [1], the efficacy was -15.7% (inactive). The outcome in assay [2] was inactive.
On to `CC1(C)S[C@@H]2[C@H](NC(=O)[C@H](N)c3ccc(O)cc3)C(=O)N2[C@H]1C(=O)O`, for which the result in assay [7] and in [8] was inactive.
For the compound `O=c1[nH]cnc2[nH]ncc12`, the parasite growth, % of DMSO control in assay [3] is 105%. Also, the parasite growth remaining, % of DMSO control (lower = more inhibition) in assay [4] stood at 91.2%. Further, the parasite growth, % of control (lower = inhibition) in assay [5] stood at 153%. Further, the growth, % of control in assay [6] turned out to be 93.3%. In addition, the efficacy in assay [1] was -34% (inactive). Besides, in assay [2], the result was inactive.
As for `CC(C)OC(=O)OCOP(=O)(CO[C@H](C)Cn1cnc2c(N)ncnc21)OCOC(=O)OC(C)C`, in assay [3], the parasite growth, % of DMSO control was found to be 292%. For the same compound, the parasite growth remaining, % of DMSO control (lower = more inhibition) in assay [4] turned out to be 79.8%. The parasite growth, % of control (lower = inhibition) in [5] came to 74.1%. Moreover, in assay [6], the growth, % of control stood at 345%. Further, the efficacy in assay [1] is -18.7% (inactive).
Take `O=C(O)CCCCCCCC(=O)O`: in [1], the efficacy is 17.2% (inactive). In [2], the call was inactive.
For the compound `CC(C)C(=O)Nc1cccc(C(F)(F)F)c1`, in [1], the efficacy was 16.7% (inactive). Also, in [2], the call was inactive.
As to `CC(=O)CC(c1ccccc1)c1c(O)c2ccccc2oc1=O` (stereo unspecified), the parasite growth, % of DMSO control in [3] was found to be 71.1%. In addition, in assay [4], the parasite growth remaining, % of DMSO control (lower = more inhibition) amounted to 93.4%. For the same compound, the parasite growth, % of control (lower = inhibition) in [5] turned out to be 69.5%. Also, in assay [6], the growth, % of control was found to be 84.4%. Also, the efficacy in [1] is -35.3% (inactive).
Compound `C[C@]12CC[C@H]3[C@@H](CC[C@@]45O[C@H]4C(O)=C(C#N)C[C@]35C)[C@H]1CC[C@H]2O` yielded a parasite growth, % of DMSO control in assay [3] of 70.4%. This compound also had a parasite growth remaining, % of DMSO control (lower = more inhibition) in assay [4] of 70.8%. The parasite growth, % of control (lower = inhibition) in assay [5] is 55.7%. The compound further had a growth, % of control in assay [6] of 90.1%. In assay [1], the efficacy was 26.8% (inactive).
Consider `C[C@]12Cc3cn[nH]c3C[C@@H]1CC[C@@H]1[C@@H]2CC[C@@]2(C)[C@H]1CC[C@]2(C)O`, for which, in assay [1], the efficacy was 8.25% (inactive). Also, the compound was called inactive in [2].
Consider `C[C@@H]1O[C@@H](O[C@H]2CC[C@@]3(C)[C@H](CC[C@@H]4[C@H]3C[C@@H](O)[C@]3(C)[C@@H](C5=CC(=O)OC5)CC[C@]43O)C2)C[C@H](O)[C@@H]1O[C@H]1C[C@H](O)[C@H](O[C@H]2C[C@H](O)[C@@H](O)[C@@H](C)O2)[C@H](C)O1` (stereo in doubt), for which, in assay [7], the AC50 is 1 µM (active). Moreover, the outcome in [8] and in assay [9] was inactive.
With `CNNCc1ccc(C(=O)NC(C)C)cc1`, the outcome in [7], in assay [8] and in [9] was inactive.
With `O=C(O)c1cc(N=Nc2ccc(O)c(C(=O)O)c2)ccc1O`, the compound was called inactive in assay [7], in [8] and in assay [9].
Take `CCCCCCCCCCCCCCCC(=O)OCCC1CCN(CCCN2c3ccccc3Sc3ccc(S(=O)(=O)N(C)C)cc32)CC1`: the compound was classed as inactive in assay [7], in assay [8] and in assay [9].
With `CN1C[C@H](C(=O)N[C@]2(C)O[C@@]3(O)[C@@H]4CCCN4C(=O)[C@H](Cc4ccccc4)N3C2=O)C=C2c3cccc4[nH]cc(c34)C[C@H]21`, the compound was called inactive in assay [7], in assay [8] and in assay [9].
